# Source: ChEMBL document CHEMBL2218924, “A broad activity screen in support of a chemogenomic map for kinase signalling research and drug discovery” (Biochem J, 2013)
# Legend:
# [1] = biological target: T1, Serine/threonine-protein kinase 17A (Homo sapiens) (UniProt Q9UEE5); conditions: at 1 µM
# T1 sequence (whole entry): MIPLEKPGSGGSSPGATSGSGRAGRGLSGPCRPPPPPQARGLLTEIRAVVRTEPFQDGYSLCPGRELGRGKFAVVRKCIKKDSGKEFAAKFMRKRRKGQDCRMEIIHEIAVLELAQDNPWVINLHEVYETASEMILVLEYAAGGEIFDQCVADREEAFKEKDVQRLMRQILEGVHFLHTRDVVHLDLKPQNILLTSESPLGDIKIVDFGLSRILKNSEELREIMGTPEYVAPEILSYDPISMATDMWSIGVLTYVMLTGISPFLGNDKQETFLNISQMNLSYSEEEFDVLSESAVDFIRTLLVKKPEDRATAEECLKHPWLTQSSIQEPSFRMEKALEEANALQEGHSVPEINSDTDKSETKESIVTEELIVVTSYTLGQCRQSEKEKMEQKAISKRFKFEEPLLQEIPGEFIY
# [2] = biological target: T1, Serine/threonine-protein kinase 17A (Homo sapiens); conditions: at 10 µM
# [3] = biological target: T2, Dual specificity tyrosine-phosphorylation-regulated kinase 2 (Homo sapiens) (UniProt Q92630); conditions: at 1 µM
# T2 sequence (whole entry): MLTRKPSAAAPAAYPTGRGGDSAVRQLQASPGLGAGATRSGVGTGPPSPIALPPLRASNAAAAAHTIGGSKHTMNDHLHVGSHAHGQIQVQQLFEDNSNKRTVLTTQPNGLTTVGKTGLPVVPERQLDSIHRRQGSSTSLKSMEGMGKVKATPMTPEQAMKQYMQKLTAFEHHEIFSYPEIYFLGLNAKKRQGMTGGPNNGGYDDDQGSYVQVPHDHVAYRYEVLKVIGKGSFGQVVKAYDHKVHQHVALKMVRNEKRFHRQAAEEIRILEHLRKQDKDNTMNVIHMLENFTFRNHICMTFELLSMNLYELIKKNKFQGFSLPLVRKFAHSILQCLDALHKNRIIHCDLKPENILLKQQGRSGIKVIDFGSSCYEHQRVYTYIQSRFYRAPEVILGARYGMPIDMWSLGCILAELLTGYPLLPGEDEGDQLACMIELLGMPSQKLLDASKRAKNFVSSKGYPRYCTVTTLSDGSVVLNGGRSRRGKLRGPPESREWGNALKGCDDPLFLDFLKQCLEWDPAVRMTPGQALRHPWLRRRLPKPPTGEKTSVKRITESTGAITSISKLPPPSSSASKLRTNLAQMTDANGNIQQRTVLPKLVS
# [4] = biological target: T2, Dual specificity tyrosine-phosphorylation-regulated kinase 2 (Homo sapiens); conditions: at 10 µM
# [5] = biological target: T3, Ephrin type-A receptor 1 (Homo sapiens) (UniProt P21709); conditions: at 1 µM
# T3 sequence (whole entry): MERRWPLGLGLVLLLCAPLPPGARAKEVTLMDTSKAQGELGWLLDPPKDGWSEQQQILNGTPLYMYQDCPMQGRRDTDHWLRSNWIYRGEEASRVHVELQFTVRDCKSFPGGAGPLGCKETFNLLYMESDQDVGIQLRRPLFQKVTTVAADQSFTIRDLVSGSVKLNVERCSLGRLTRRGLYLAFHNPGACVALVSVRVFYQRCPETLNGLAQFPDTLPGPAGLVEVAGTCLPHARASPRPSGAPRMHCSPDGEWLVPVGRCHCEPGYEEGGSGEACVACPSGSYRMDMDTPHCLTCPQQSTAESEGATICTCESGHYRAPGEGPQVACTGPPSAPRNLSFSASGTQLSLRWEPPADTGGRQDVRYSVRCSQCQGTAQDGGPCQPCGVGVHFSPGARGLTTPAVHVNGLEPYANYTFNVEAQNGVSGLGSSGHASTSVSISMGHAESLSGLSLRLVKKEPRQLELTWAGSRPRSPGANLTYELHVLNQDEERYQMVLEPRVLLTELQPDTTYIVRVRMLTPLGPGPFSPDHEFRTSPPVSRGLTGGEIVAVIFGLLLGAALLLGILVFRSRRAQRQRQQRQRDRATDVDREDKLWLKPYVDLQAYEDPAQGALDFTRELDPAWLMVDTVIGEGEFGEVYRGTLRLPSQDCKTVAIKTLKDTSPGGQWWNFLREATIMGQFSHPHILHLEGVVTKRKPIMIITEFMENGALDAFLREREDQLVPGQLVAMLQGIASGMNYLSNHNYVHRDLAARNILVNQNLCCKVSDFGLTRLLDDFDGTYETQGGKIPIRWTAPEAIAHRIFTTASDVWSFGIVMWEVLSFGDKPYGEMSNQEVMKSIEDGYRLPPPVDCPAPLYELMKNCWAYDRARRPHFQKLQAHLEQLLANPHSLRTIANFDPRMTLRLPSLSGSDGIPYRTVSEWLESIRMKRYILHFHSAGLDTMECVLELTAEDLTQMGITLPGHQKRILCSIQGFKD
# [6] = biological target: T3, Ephrin type-A receptor 1 (Homo sapiens); conditions: at 10 µM
# [7] = biological target: Ephrin type-A receptor 2 (Homo sapiens) (UniProt P29317); conditions: at 1 µM
# Chain of Ephrin type-A receptor 2 (Homo sapiens) (P29317 whole entry): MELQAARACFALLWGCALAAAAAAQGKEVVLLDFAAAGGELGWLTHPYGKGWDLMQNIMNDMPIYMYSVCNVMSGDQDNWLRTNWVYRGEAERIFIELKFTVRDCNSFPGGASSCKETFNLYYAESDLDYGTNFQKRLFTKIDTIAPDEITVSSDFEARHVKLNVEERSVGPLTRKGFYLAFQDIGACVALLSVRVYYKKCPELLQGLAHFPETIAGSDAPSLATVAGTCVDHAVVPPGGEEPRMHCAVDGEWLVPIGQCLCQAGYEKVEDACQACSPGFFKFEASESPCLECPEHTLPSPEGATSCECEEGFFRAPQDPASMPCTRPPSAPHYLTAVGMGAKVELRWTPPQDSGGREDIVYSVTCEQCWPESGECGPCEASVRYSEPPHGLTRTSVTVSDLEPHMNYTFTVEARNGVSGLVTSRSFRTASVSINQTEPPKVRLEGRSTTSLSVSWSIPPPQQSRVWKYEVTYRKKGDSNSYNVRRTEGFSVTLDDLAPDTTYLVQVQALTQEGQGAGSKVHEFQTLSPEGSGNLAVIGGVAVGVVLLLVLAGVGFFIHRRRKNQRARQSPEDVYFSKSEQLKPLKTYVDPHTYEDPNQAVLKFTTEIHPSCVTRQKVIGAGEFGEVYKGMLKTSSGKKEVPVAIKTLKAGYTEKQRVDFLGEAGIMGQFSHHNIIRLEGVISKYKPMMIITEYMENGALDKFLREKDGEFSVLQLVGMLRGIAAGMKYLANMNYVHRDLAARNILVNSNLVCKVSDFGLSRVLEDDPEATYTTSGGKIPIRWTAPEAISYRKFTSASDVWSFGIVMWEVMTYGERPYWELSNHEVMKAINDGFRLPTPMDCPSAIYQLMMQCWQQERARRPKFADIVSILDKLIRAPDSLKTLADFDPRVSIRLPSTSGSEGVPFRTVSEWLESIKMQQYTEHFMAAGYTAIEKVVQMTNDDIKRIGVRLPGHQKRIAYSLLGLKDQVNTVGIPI
# [8] = biological target: Ephrin type-A receptor 2 (Homo sapiens) (UniProt P29317); conditions: at 10 µM
# [9] = biological target: T4, Ephrin type-A receptor 3 (Homo sapiens) (UniProt P29320); conditions: at 1 µM
# T4 sequence (whole entry): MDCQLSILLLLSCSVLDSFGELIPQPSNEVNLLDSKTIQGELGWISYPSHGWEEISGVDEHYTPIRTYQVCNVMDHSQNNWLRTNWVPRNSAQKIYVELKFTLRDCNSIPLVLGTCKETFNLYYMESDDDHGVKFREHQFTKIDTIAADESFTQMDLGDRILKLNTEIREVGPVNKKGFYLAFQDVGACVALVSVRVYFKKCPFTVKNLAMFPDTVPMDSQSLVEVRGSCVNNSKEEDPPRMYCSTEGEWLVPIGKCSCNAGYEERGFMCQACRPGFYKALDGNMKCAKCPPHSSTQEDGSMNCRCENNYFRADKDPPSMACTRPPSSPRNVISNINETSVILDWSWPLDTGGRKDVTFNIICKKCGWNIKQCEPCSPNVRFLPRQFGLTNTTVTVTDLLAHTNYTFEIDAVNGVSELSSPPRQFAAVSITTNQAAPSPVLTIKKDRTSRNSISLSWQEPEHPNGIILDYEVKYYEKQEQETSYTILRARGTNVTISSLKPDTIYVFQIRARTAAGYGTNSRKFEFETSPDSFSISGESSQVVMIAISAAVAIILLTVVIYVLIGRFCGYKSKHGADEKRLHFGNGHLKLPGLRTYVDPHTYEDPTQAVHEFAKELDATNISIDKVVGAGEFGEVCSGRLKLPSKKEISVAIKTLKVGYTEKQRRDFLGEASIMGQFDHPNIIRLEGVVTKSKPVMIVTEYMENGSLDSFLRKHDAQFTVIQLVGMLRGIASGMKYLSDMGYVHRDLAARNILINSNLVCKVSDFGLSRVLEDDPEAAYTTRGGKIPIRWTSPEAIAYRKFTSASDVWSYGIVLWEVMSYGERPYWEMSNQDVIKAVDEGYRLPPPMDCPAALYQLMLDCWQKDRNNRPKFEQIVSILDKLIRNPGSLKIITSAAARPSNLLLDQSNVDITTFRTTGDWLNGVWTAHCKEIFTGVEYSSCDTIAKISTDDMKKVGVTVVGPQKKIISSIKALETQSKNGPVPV
# [10] = biological target: Epidermal growth factor receptor (Homo sapiens) (UniProt P00533); conditions: at 10 µM
# Chain of Epidermal growth factor receptor (Homo sapiens) (P00533 whole entry): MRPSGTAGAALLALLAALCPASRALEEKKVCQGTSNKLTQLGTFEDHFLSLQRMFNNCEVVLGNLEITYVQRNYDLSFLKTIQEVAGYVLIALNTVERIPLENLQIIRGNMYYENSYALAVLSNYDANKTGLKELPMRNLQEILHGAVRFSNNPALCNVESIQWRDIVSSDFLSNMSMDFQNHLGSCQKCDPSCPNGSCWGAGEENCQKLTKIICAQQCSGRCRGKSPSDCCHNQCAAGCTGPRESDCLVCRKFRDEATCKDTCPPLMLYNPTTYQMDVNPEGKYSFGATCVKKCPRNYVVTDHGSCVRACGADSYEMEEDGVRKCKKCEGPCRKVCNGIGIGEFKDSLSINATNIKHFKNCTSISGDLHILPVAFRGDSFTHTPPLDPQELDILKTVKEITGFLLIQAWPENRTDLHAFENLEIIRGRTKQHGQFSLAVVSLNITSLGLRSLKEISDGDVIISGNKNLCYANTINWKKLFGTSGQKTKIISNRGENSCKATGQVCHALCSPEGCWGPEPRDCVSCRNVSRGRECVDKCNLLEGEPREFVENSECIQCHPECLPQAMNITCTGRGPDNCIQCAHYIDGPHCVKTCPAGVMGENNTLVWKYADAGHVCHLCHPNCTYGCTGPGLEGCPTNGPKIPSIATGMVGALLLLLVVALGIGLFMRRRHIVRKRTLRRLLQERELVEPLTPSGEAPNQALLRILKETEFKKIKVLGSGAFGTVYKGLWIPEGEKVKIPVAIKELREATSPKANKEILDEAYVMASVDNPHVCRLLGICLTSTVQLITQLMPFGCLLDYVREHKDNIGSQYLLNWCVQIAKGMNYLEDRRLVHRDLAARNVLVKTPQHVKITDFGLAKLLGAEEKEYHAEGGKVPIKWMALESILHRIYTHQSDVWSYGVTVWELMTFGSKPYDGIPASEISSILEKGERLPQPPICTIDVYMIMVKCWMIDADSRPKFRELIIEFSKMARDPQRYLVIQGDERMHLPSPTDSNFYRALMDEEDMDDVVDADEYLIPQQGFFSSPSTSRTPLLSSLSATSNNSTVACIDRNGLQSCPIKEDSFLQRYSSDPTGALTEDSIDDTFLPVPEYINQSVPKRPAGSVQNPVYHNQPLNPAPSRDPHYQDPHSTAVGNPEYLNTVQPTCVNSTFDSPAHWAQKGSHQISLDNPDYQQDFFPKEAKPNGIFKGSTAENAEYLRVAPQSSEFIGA
Compound,residual activity [1] [%],residual activity [2] [%],residual activity [3] [%],residual activity [4] [%],residual activity [5] [%],residual activity [6] [%],residual activity [7] [%],residual activity [8] [%],residual activity [9] [%],residual activity [10] [%]
O=[N+]([O-])/C=C/c1ccc2c(c1)OCO2,119,63,101,106,95,102,106,115,115,
COc1ccc2c(c[n+](C)c3c4cc5c(cc4ccc23)OCO5)c1OC,,77,,96,94,,,100,,
CCn1cnc2c(Nc3cccc(Cl)c3)nc(N[C@@H]3CCCC[C@@H]3N)nc21,90,83,,85,15,3,66,24,61,95
COC(=O)[C@@]1(O)C[C@H]2O[C@]1(C)n1c3ccccc3c3c4c(c5c6ccccc6n2c5c31)C(=O)NC4,0,1,2,-4,3,0,44,8,42,
CC(C)(C)c1cc(C=C(C#N)C#N)cc(Br)c1O,147,100,107,101,115,130,107,104,122,
COc1cc2ncnc(Nc3ccc(OCc4ccccc4)cc3)c2cc1OC,116,95,102,94,94,104,125,108,115,
C[S+]([O-])c1ccc(-c2nc(-c3ccc(F)cc3)c(-c3ccncc3)[nH]2)cc1 (configuration not stated),123,103,115,98,90,26,95,62,105,
c1cc(-c2cnn3cc(-c4ccc(OCCN5CCCCC5)cc4)cnc23)ccn1,19,7,52,7,17,1,59,8,58,
O=c1[nH]c2ccccc2n1C1CCN(Cc2ccc(-c3nc4cc5[nH]cnc5cc4nc3-c3ccccc3)cc2)CC1,126,112,111,98,102,90,103,95,112,
O=C1NC(=O)c2c1c1c3ccccc3n3c1c1c2c2ccccc2n1C1CCC3O1,16,8,91,58,,,94,98,,
O=C1c2ccccc2-c2nc3nnnn3nc21,108,114,101,100,100,123,107,116,,
COc1cc(OC)c(/C=C2\C(=O)Nc3ccccc32)c(OC)c1,,,102,93,89,82,88,93,97,
COc1ccc2c(c1)/C(=C/c1cnc[nH]1)C(=O)N2,,,77,16,,,,,,97
CC(C)[C@H](CO)Nc1nc(Nc2cccc(Cl)c2)c2ncn(C(C)C)c2n1,116,92,99,86,69,14,69,27,86,
N/C(=N\[N+](=O)[O-])N/N=C\c1ccc(-c2cccc([N+](=O)[O-])c2)o1,76,87,90,95,,97,,,97,
CCc1nc(-c2ccc(OC)cc2)[nH]c1-c1ccncc1,,,,34,,,105,105,,
O=C1Nc2ccc3ncsc3c2/C1=C/c1c[nH]cn1,1,1,1,-5,58,24,77,31,82,
